Screens deposited in PubChem BioAssay by National Center for Advancing Translational Sciences (NCATS).
LASV entry inh = inhibitors of Lassa virus binding or cell entry; Lassa virus pseudotype entry inhibition, cell reporter; Potency, µM (series often up to 37.9 µM), without a hit: at the highest dose activity change, negative = inhibition, usual class: inhibitors; hit rate 1.2% among 300,000; AID 540256; calls by dose curve; tested in HEK293 cells; note: potency is the fitted concentration of half-maximal effect; nearly all actives have a fitted effect of over 50% in size
Pf growth 96h = P. falciparum growth inhibition at 96 hours; P. falciparum luciferase reporter growth, 96 h; Potency, µM (titrated, usually from 28.7 µM), for inactives: at the highest dose activity change, negative = inhibition, usual class: inhibitors; hit rate 6.9% among 320,000; AID 504834; note: potency is the fitted concentration of half-maximal effect
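Compounds incubated with erythrocytes infected by luciferase-expressing P. falciparum (2% hematocrit, 0.05% parasitemia final) for 96 hours, 37 C in 5% CO2. Growth inhibition scored as decreased luciferase luminescence.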
MARV entry inh = blocks Marburg virus binding to or entry into cells. hit rate 1.8% among 300,000. Marburg virus pseudotyped entry inhibition, cell reporter. Potency, µM (series often up to 37.8 µM), without a hit: at the highest dose activity change, negative = inhibition, hits mostly inhibitors; calls by dose curve; tested in HEK293 cells; note: potency is the fitted concentration of half-maximal effect
HCV inhibitor = blocks hepatitis C virus. Potency, µM (titrated, usually from 41.8 µM), inactives show at the highest dose activity change, negative = inhibition, actives largely listed as inhibitors. hit rate 3.4% among 340,000. Huh7.5.1 HCVcc-Cre infection, luciferase reporter, 44 h; note: potency is the fitted concentration of half-maximal effect
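Reporter virus HCVcc-Cre (~0.5 moi) infects cells exposed to compound; seeding density 1,000 cells/well with 4 h settling beforehand. Luminescence, 15 sec read, taken 44 h post-infection following a 15 min RT substrate incubation.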
Pf growth 48h = inhibits P. falciparum growth in the first generation, 48 h; Potency, µM (series often up to 28.7 µM), for the others: top-dose activity change, negative = inhibition, most hits filed as inhibitors; hit rate 5.9% among 310,000; P. falciparum luciferase growth in erythrocytes, 48 h; note: potency is the fitted concentration of half-maximal effect
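Growth was read as firefly luciferase luminescence after a 48 h, 37 C, 5% CO2 exposure of compounds to reporter-bearing P. falciparum cultures (0.1% parasitemia, 2% hematocrit final) in Albumax-supplemented RPMI 1640.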
HCMV antiviral = human cytomegalovirus inhibition. HFF cells, HCMV-luciferase reporter, 72 h; hits give low values. activity change, negative = inhibition, % at 57.5 µM. hit rate 4.5% among 410,000; in the data active = activity change below about -60%; inconclusive = no clear call, values can overlap the other calls; inactive = above about -39%
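Two compound doses tested in HFFs infected with HCMV-luciferase, MOI 1 PFU/cell, 72 h at 37C. Lysate luminescence read with OneGlo; data normalized against buffer-only and 10uM Salinomycin inhibitor controls.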
* hit, by the source's call; ? = inconclusive; nt = no result shown; + = active, no number; [ ] = another dose, or the depositor's remark. This is a sample that favours compounds with a hit; in the whole collection about 14% have one here. Unless noted, calls come from the whole dose curve; as a rule, active = well fitted inhibition curve with a large enough effect; inconclusive = small, poorly fitted or top-dose-only effect, or another doubt; inactive = no such curve, though single readings can be large or run the other way. % is set by controls: 0 for no effect and ±100 for the full control effect.

SMILES | LASV entry inh | Pf growth 96h | MARV entry inh | HCV inhibitor | Pf growth 48h | HCMV antiviral
CCCCN(CCCC)S(=O)(=O)c1ccc(NC(=O)c2cccs2)cc1 | ? | 0.41µM* | 18µM* | ? | nt | ?
C=CCn1c(O)c(C(C)=Nc2ccc3c(c2)CCC3)c(=O)[nH]c1=O | -28% | -20% | 14%[14.2 µM] | 13% | ? | 68
O=C(CSc1nc2ccccc2n1Cc1ccc(F)cc1)N1CCN(c2ccc(F)cc2)CC1 | ? | nt | nt | nt | nt | 2
COc1ccc(-c2nc(CCNC(=O)Cc3ccc(F)cc3)cs2)cc1 | 21%[46.1 µM] | nt | nt | nt | nt | 45
CCCCN1CCc2nc(N3CCN(c4ncccn4)CC3)ncc2C1 | -14%[46.1 µM] | nt | nt | nt | nt | 16
COc1ccccc1NC(=O)CSCC(N)=O | -6% | nt | ? | 10% | 9% | 20
COc1ccc(-c2nc3ccc(C)cn3c2CC(C)(C)C)cc1OC | nt | nt | nt | nt | nt | 5
C=CCN1C=C/C(=C\C=C(C#N)C#N)c2ccccc21 | -14% | ? | -22%[46.1 µM] | 10µM* | ? | -20
Cc1c(Cl)cccc1NC(=S)N(Cc1cccnc1)Cc1ccccc1Cl | -24% | 13% | ? | -21% | ? | -24
COc1ccc(CCC(=O)NC2CCCCC2)cc1 | nt | 15µM* | nt | 18% | -16% | 10
Cn1cccc1C(=O)OCC(=O)Nc1ccc2c(c1)OCCO2 | 7.1µM* | nt | 6.3µM* | -7% | nt | 132
CCCn1ncc(CN2CCCC(C(=O)c3cccc(OC(C)C)c3)C2)c1C (centres undefined) | nt | 12µM* | nt | -17% | 13µM* | -28
Nc1nc(Sc2ccc([N+](=O)[O-])c3nonc23)c2[nH]cnc2n1 | ? | nt | ? | 2.8µM* | nt | -85*
COc1ccccc1-c1csc(N2CCC(C(N)=O)CC2)n1 | nt | ? | nt | nt | 12µM* | nt
COc1ccc(C(CNC(=O)c2ccc(Cl)s2)N2CCOCC2)cc1 (centres undefined) | 24% | 2% | -14% | -15% | -9% | -23
FC(F)(F)c1cccc(Nc2nc3nonc3nc2Nc2ccc(Cl)cc2)c1 | ? | nt | ? | nt | nt | -98*
CCOc1ccc(NC(=O)CCS(=O)(=O)c2ccc3nc(C)sc3c2)cc1 | 9%[46.1 µM] | nt | nt | nt | nt | 7
CCC(C)(C)n1nnnc1C(c1ccncc1)N1CCN(c2cccc(OC)c2)CC1 (centres undefined) | -27% | 2.6µM* | ? | 1% | 0% | -28
O=C(Nc1cccc(S(=O)(=O)Nc2ccccc2F)c1)c1ccc2ccccc2n1 | ? | -5% | ? | ? | -21% | ?
Cc1ccc(C)c(S(=O)(=O)c2cn(Cc3ccccc3)c3cc(F)c(F)cc3c2=O)c1 | -17%[46.1 µM] | nt | ? | nt | nt | -19
O=S(=O)(c1ccc(OCC(O)CN2CCN(c3ccc(F)cc3)CC2)cc1)N1CCOCC1 (centres undefined) | -21% | 9.3µM* | 2% | -24% | 0% | -16
COc1cc(C2CC(=O)Nc3cc4c(cc32)OCCO4)cc(Br)c1OC (centres undefined) | ? | nt | ? | nt | nt | -81*
CCOc1ccc(CCNC(=O)c2ccc(F)c(S(=O)(=O)N3CCOCC3)c2)cc1OCC | -21% | ? | -12% | ? | ? | -38
Cc1ccc(N2CCOCC2)c2c1C(=O)c1ccccc1C2=O | ? | ? | ? | ? | ? | 79
CCc1ccc(-n2nc(C)c3c(C)cc(=O)n(CC(=O)N(CC)Cc4ccccc4)c32)cc1 | -9%[46.1 µM] | nt | nt | nt | nt | 21
SMILES | LASV entry inh | Pf growth 96h | MARV entry inh | HCV inhibitor | Pf growth 48h | HCMV antiviral
Cc1cc(Br)ccc1NC(=O)c1ccc(NS(=O)(=O)c2c(C)noc2C)cc1 | ? | nt | 11%[46.1 µM] | nt | nt | -15
C[C@@H]1CN([C@@H](C)CO)S(=O)(=O)c2ccc(Br)cc2O[C@H]1CN(C)C(=O)c1ccncc1 | nt | nt | nt | nt | nt | -15
O=c1c2ccccc2nc(/C=C/c2cccnc2)n1CCc1ccccc1 | ? | ? | ? | -15% | ? | -75*
CC1SC(c2ccccc2)N(CC(O)c2ccc([N+](=O)[O-])cc2)C1=O (centres undefined) | nt | 75% | nt | 3% | 12µM* | 24
COc1ccc(N(Cc2cc3cc(C)ccc3[nH]c2=O)C(C)=O)cc1 | nt | ? | nt | 4% | ? | -30
Cc1ccc(CNC(=O)c2ccccc2NC(=O)c2nsc3ccccc23)cc1 | ? | nt | nt | nt | nt | -88*
Cc1nn(Cc2ccc(C(=O)Nc3nc4c(C)cccc4s3)o2)c(C)c1Br | -15% | 39% | -22% | -2% | -5% | 9
CCOc1cc2sc(N3CCC(C(=O)Nc4ccc(CC)cc4)CC3)nc2cc1Br | nt | nt | ? | nt | nt | 53
Cn1nc(C(F)(F)F)c2cc(C(=O)Nc3ccc(F)c(Cl)c3)sc21 | ? | 2.1µM* | ? | ? | 3.3µM* | -75*
COc1ccc(NC(=O)CSc2nnc3ccc(-c4ccncc4)nn23)cc1 | 11% | -9% | 7%[46.1 µM] | -3% | 0% | -71*
CCN(CC)CCn1c(=N)n(CCOc2ccccc2)c2ccccc21 | 21µM* | 8.3µM* | 4.1µM* | 10µM* | nt | ?
OC[C@H]1O[C@H](c2ccccc2)C=C[C@H]1OCc1cccc(Br)c1 | nt | nt | -11%[14.2 µM] | nt | nt | nt
c1ccc2c(-c3ccc4nncn4c3)cncc2c1 | nt | nt | nt | nt | nt | -70*
COc1ccc2oc(=O)c(C(=O)NCc3ccccc3)cc2c1 | 25%[46.1 µM] | ? | -6%[46.1 µM] | -1% | -1% | -13
COc1ccccc1Cc1c(-c2ccco2)nc2c3ccccc3ccn12 | nt | nt | nt | nt | nt | 187
Cc1ccc(C)c(S(=O)(=O)N2CCN(C(=O)c3cc(-c4cccs4)nn3-c3ccccc3)CC2)c1 | ? | 13µM* | ? | ? | 7.4µM* | ?
CCOc1ccc(CCNC(=O)CCn2c(=O)c3cccn3c3cccnc32)cc1 | -2%[46.1 µM] | nt | nt | nt | nt | -28
O=c1c2ccccc2nc(/C=C/c2ccccc2)n1CCc1ccccc1 | 4% | 4.7µM* | 20% | 0% | ? | -10
O=c1c(Cl)c(N2CCN(c3ccc(F)cc3)CC2)cnn1C12CC3CC(CC(C3)C1)C2 | -45% | 4.1µM* | ? | 0% | 4.7µM* | -63*
CCC(C)Nc1nc(-c2ccccn2)nc2ccccc12 (centres undefined) | nt | 0.93µM* | nt | ? | nt | -99*
Cc1cc(C)c2nc(N3CCC(C(=O)N4CCCC4)CC3)sc2c1 | -8% | ? | 1% | -14% | 8.3µM* | -17
CCOC(=O)c1c(C)[nH]c(C)c1C(=O)CN1C(=O)NC(CC(C)C)C1=O (centres undefined) | -11% | 26% | 0% | -12% | 9.3µM* | nt
CCOC(=O)c1ccc(NC(=S)NNC(=O)c2cc(-c3cccnc3)nc3ccccc23)cc1 | nt | 66% | nt | 2% | 4.1µM* | 59
